These results are taken from PubChem BioAssay (Tox21).

Several values for one entry are separate records, joined by “and”; a condition that tells them apart may be missing. Equal values may be shown once. Results filed as inconclusive are left out. A call without a number means that no potency is given here. Some structures have more than one record in an assay (separate samples or runs), and their calls can disagree. Activity calls are given as the source filed them. Calls come from the whole dose curve; as a rule, active = well fitted cell-killing curve with a large enough effect in the repeat runs; inconclusive = weak or mixed curves, or effect the other way; inactive = flat fitted curve, though single readings scatter.
Potency is the fitted concentration of half-maximal effect.

A short description of the test: qHTS RealTime-Glo MT Cell Viability Assay in HEK293 cells - 32 hour (AID 1224868). For activity change, negative = cytotoxic: top concentration of the series differs between compounds. Note: nearly all actives have a fitted effect of over 50% in size. As to conditions: RealTime-Glo luminescence; series mostly up to 76.8 µM; activity change, negative = cytotoxic: at the top concentration. The source says:
National Center for Advancing Translational Sciences [NCATS]
NIH Chemical Genomics Center [NCGC]
U.S. Environmental Protection Agency [EPA]
National Institutes of Environmental Health Sciences [NIEHS]
National Toxicology Program [NTP]
U.S. Food and Drug Administration [FDA]
Measure of cell viability is critical in the cell-base assay. Analysis of cell viability is necessary for the characterization of cell responses to cytotoxic drugs and environmental stress. A RealTime-Glo MT Cell Viability Assay to monitor cell viability in real time of continues cell culture during 40 hours of compound treatment was used to screen Tox21 10K library compounds in Hek293 cells. The RealTime-Glo MT Cell Viability Assay is a nonlytic, homogeneous, bioluminescent method to measure cell viability in real time using a simple, plate-based method. The assay involves adding NanoLuc luciferase and a cell-permeant prosubstrate to cells in culture. Viable cells reduce the proprietary prosubstrate to generate a substrate for NanoLuc luciferase. This substrate diffuses from cells into the surrounding culture medium, where it is rapidly used by the NanoLuc Enzyme to produce a luminescent signal. The signal correlates with the number of viable cells, making the assay well suited for cytotoxicity studies.
Tox21 Assay Protocol Summary:
The mixture of Hek293 cell suspension and reagents were dispensed at 600cells/6 ul/well in 1536-well tissue culture treated black solid bottom plates using a Multidrop dispenser. After the assay plates were incubated at a 37 C/5% CO2 incubator for 5 hours, 23 nL of compounds dissolved in DMSO, positive and negative controls was transferred to the assay plate by a pintool work station. The plates were incubated at 37 C for 40 hours. The luminescence intensity were measured at 0h, 8h, 16h, 24h, 32h and 40h time points using ViewLux plate reader during compound treatment.
(In general: In qHTS, concentration-response curves come from the screen itself.)
Consider `Cc1cn([C@H]2C=C[C@@H](CO)O2)c(=O)[nH]c1=O`, for which the Potency result was “inactive”.

As for `CCOC(N)=O`, the Potency entry was “inactive”.

In the case of `CC(=O)Nc1c(I)c(NC(C)=O)c(I)c(C(=O)O)c1I`, the Potency result is “inactive”.

Take `O=C1O[C@H]([C@@H](O)CO)C(O)=C1O`: the Potency result was “inactive”.

On to `Cc1ncc([N+](=O)[O-])n1CCO`, for which the Potency entry is “inactive”.

Take `CC(=O)CCC(=O)O`: the Potency entry is “inactive”.

Turning to `Nc1ccc(S(N)(=O)=O)cc1`, the Potency result was “inactive”.

On to `CN(N=O)C(=O)N[C@@H]1[C@@H](O)[C@H](O)[C@@H](CO)O[C@@H]1O`, for which the Potency result was “inactive”.

With `CCCCCCCCCCCCCCCC[N+](C)(C)Cc1ccccc1`, the Potency is 7.14 µM (active) and 11.2 µM (active) and 3.38 µM (active).

As for `Cc1ccc(S(=O)(=O)O)cc1`, the Potency entry was “inactive”.

Take `Nc1ccc([N+](=O)[O-])cc1O`: the “activity change, negative = cytotoxic” value was 1.98% (inactive).

With `COc1ccc2cc(S(=O)(=O)N[C@H](CC(=O)N[C@H](Cc3ccc(CN4[C@H](C)CCC[C@@H]4C)cc3)C(=O)N(C)C(C)C)c3ccc4c(c3)OCO4)ccc2c1`, the Potency is 26.1 µM (active).

Regarding `COc1ccc(OC(F)(F)F)cc1CN[C@H]1CCCN[C@H]1c1ccccc1`, the Potency is 43.6 µM (active).

As for `CC(O)(P(=O)(O)O)P(=O)(O)O`, the Potency result is “inactive”.

In the case of `C=C(C)C(=O)OCC(C)O` (stereo not given), the Potency result is “inactive”.

With `Nc1c(N=Nc2ccc(-c3ccc(N=Nc4cc(S(=O)(=O)O)c5ccccc5c4N)cc3)cc2)cc(S(=O)(=O)O)c2ccccc12`, the Potency is 38.9 µM (active).

Turning to `NC(CO)(CO)CO`, the Potency entry was “inactive”.

On to `CN(C)CCOC(c1ccccc1)c1ccccc1`, for which the Potency result was “inactive”.

As to `Cc1c(C(=O)O)c(O)cc2c1C(=O)c1c(O)c([C@@H]3O[C@H](CO)[C@@H](O)[C@H](O)[C@H]3O)c(O)c(O)c1C2=O`, the Potency result is “inactive”.

With `COc1ccc(C(Cl)=C(c2ccc(OC)cc2)c2ccc(OC)cc2)cc1`, the Potency entry is “inactive”.

For `CCCCCCCC(=O)OCC(COC(=O)CCCCCCC)OC(=O)CCCCCCC`, the Potency result is “inactive”.

For the compound `CN1CCC[C@H]1c1cccnc1`, the Potency entry was “inactive”.

For the compound `C=CCc1ccc(O)c(OC)c1`, the Potency result is “inactive”.

On to `CC(=O)C(=O)O`, for which the Potency entry was “inactive”.

As to `O=C(O)c1ccccc1`, the Potency result is “inactive”.

For the compound `CN(C)C(=S)SC(=S)N(C)C`, the Potency was 1.78 µM (active) and 1.55 µM (active) and 6.74 µM (active).

For the compound `CNNCc1ccc(C(=O)NC(C)C)cc1`, the Potency result is “inactive”.

As for `C1=CC2C3C=CC(C3)C2C1` (stereo not given), the “activity change, negative = cytotoxic” value was 6.08% (inactive).

Turning to `Oc1ccccc1`, the Potency result is “inactive”.

In the case of `CC(C)NCC(O)c1ccc(O)c(O)c1` (stereo not given), the Potency is 43.1 µM (active) and inactive.

For `O=C1NS(=O)(=O)c2ccccc21`, the Potency result is “inactive”.

For the compound `C=C1CC[C@H](O)C/C1=C\C=C1/CCC[C@]2(C)[C@@H]([C@H](C)CCCC(C)C)CC[C@@H]12`, the Potency is 43.2 µM (active).

In the case of `C/C=C/C=C/C(=O)O`, the Potency result is “inactive”.

For the compound `NC(=O)n1c(O)c(C(=O)c2cccs2)c2cc(Cl)ccc21`, the “activity change, negative = cytotoxic” value was -2.44% [at 35.3 µM] (inactive).

`Cc1cc(C)nc(NS(=O)(=O)c2ccc(N)cc2)n1`: the Potency entry was “inactive”.

On to `CCN(CC)C(=O)c1cccc(C)c1`, for which the Potency entry was “inactive”.

For the compound `CS(=O)(=O)OCCCCOS(C)(=O)=O`, the Potency entry was “inactive”.

For the compound `CC(C)c1c(C(=O)Nc2ccccc2)c(-c2ccccc2)c(-c2ccc(F)cc2)n1CC[C@@H](O)C[C@@H](O)CC(=O)O`, the Potency result is “inactive”.

As to `O=C1c2c(O)cccc2Cc2cccc(O)c21`, the Potency result was “inactive”.

`CC(=O)CC(c1ccccc1)c1c(O)c2ccccc2oc1=O` (stereo not given): the Potency result was “inactive”.
